The values that follow come from PubChem BioAssay (NCATS).

Experiment [1] is described as follows: qHTS of pediatric cancer cell lines to identify multiple opportunities for drug repurposing: Primary screen for BT-37 cells (AID 1347094). Also: potency is read from the fitted curve at half-maximal effect. The gist of the method: (§1)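 CRCs from 8- or 11-point titrations (lowest final 0.59 nM NPC, 0.78 nM MIPE). Cell viability: CellTiter-Glo after 48 h incubation, 15 min room-temperature development, luminescence imaging.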
Experiment [2] can be described thus: qHTS of pediatric cancer cell lines to identify multiple opportunities for drug repurposing: Primary screen for NB-EBc1 cells (AID 1347095). Also: potency is read from the fitted curve at half-maximal effect. The gist of the method: as §1
Experiment [3] in a line: qHTS of pediatric cancer cell lines to identify multiple opportunities for drug repurposing: Primary screen for U-2 OS cells (AID 1347096). Also: nearly all actives have a fitted effect of over 50% in size. The gist of the method:
(§2)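 Cells (500-1,000/well) rested 5 h, then received compounds for 48 h; metabolically active cells were measured by CellTiter-Glo luminescence. Final concentrations spanned up to 46 µM (MIPE, 11-point) or 0.59 nM-46 µM (NPC, 8-point) in primary screens, 11-point in follow-ups.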

A short description of experiment [4]: qHTS of pediatric cancer cell lines to identify multiple opportunities for drug repurposing: Primary screen for NB1643 cells (AID 1347099). Also: nearly all actives have a fitted effect of over 50% in size. Also: potency is read from the fitted curve at half-maximal effect. The procedure, abridged: as §1
Experiment [5] is described as follows: qHTS of pediatric cancer cell lines to identify multiple opportunities for drug repurposing: Primary screen for BT-12 cells (AID 1347101). Also: nearly all actives have a fitted effect of over 25% in size. Also: potency is read from the fitted curve at half-maximal effect. The procedure, abridged:
as §2

Experiment [6] in a line: qHTS of pediatric cancer cell lines to identify multiple opportunities for drug repurposing: Primary screen for Rh18 cells (AID 1347102). Also: nearly all actives have a fitted effect of over 65% in size. Also: potency is read from the fitted curve at half-maximal effect. The procedure, abridged:
as §2

Experiment [7] can be described thus: qHTS of pediatric cancer cell lines to identify multiple opportunities for drug repurposing: Primary screen for OHS-50 cells (AID 1347103). Also: nearly all actives have a fitted effect of over 40% in size. Also: potency is read from the fitted curve at half-maximal effect. The gist of the method: as §2
Experiment [8] is described as follows: qHTS of pediatric cancer cell lines to identify multiple opportunities for drug repurposing: Primary screen for RD cells (AID 1347104). Also: nearly all actives have a fitted effect of over 55% in size. Also: potency is read from the fitted curve at half-maximal effect. The procedure, abridged:
as §1

Experiment [9] is described as follows: qHTS of pediatric cancer cell lines to identify multiple opportunities for drug repurposing: Primary screen for MG 63 (6-TG R) cells (AID 1347105). Also: nearly all actives have a fitted effect of over 50% in size. Also: potency is read from the fitted curve at half-maximal effect. The procedure, abridged:
as §1

Experiment [10] in a line: qHTS of pediatric cancer cell lines to identify multiple opportunities for drug repurposing: Primary screen for control Hh wild type fibroblast cells (AID 1347106).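 Also: series mostly up to about 46 µM; a drop in luminescence marks cytotoxicity and a rise apparent proliferation; nearly all actives have a fitted effect of over 55% in size.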 The procedure, abridged: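 Viability after 48 h compound treatment at 37C, 500-1,000 cells/well, read as ATP luminescence with CellTiter-Glo. Primary screens used 11-point (MIPE, 0.78 nM-46 µM) or 8-point (NPC, 0.59 nM-46 µM) final concentrations; follow-up screens used 11-point dilutions.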

The nature of experiment [11]: qHTS of pediatric cancer cell lines to identify multiple opportunities for drug repurposing: Primary screen for Rh30 cells (AID 1347107). Also: series mostly up to about 46 µM; nearly all actives have a fitted effect of over 75% in size. The gist of the method: as §2
Experiment [12] can be described thus: qHTS of pediatric cancer cell lines to identify multiple opportunities for drug repurposing: Primary screen for Rh41 cells (AID 1347108). Also: nearly all actives have a fitted effect of over 70% in size. Also: potency is read from the fitted curve at half-maximal effect. The procedure, abridged: as §1
A short description of experiment [13]: qHTS of pediatric cancer cell lines to identify multiple opportunities for drug repurposing: Primary screen for SK-N-MC cells (AID 1347093). Also: potency is read from the fitted curve at half-maximal effect. The procedure, abridged: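 Metabolically active cells were quantified by ATP-dependent luminescence (CellTiter-Glo, 15 min at room temperature) following 48 h treatment. Cells had been plated at 500-1,000 per well and settled for 5 h beforehand.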

Experiment [14] can be described thus: qHTS of pediatric cancer cell lines to identify multiple opportunities for drug repurposing: Primary screen for Saos-2 cells (AID 1347097). Also: nearly all actives have a fitted effect of over 40% in size. Also: potency is read from the fitted curve at half-maximal effect. The gist of the method:
as §1

Experiment [15] is described as follows: qHTS of pediatric cancer cell lines to identify multiple opportunities for drug repurposing: Primary screen for SK-N-SH cells (AID 1347098). Also: nearly all actives have a fitted effect of over 65% in size. Also: potency is read from the fitted curve at half-maximal effect. The gist of the method: as §2
A short description of experiment [16]: qHTS of pediatric cancer cell lines to identify multiple opportunities for drug repurposing: Primary screen for LAN-5 cells (AID 1347100). Also: potency is read from the fitted curve at half-maximal effect. The procedure, abridged: as §2
Experiment [17] in a line: qHTS of pediatric cancer cell lines to identify multiple opportunities for drug repurposing: Confirmatory screen for SK-N-MC cells (AID 1347111).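 Also: potency is read from the fitted curve at half-maximal effect; cells exposed to compound for 48 h before the readout; nearly all actives have a fitted effect of over 70% in size.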 The procedure, abridged: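 Seed 500-1,000 cells/well; rest 5 h at 37 degrees C. Pin-transfer compounds, 11-point titration. Incubate 48 h. Add CellTiter-Glo, 15 min RT, read luminescence.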
The nature of experiment [18]: qHTS of pediatric cancer cell lines to identify multiple opportunities for drug repurposing: Confirmatory screen for BT-12 cells (AID 1347112). Also: nearly all actives have a fitted effect of over 55% in size. The gist of the method: as §2

Molecules are shown by their SMILES. Results filed as inconclusive are left out. Activity calls are given as the source filed them. Calls follow the shape of the dose curve; as a rule, active = well fitted curve in the direction sought with a large enough effect; inconclusive = small, poorly fitted or top-dose-only effect, or another doubt; inactive = no such curve, though single readings can be large; an effect the other way counts as inactive or inconclusive.

For `Cc1ccnc(NS(=O)(=O)c2ccc(NC(=O)Nc3ccc(S(=O)(=O)Nc4nccc(C)n4)cc3)cc2)n1`, the Potency was 10.9 µM (active) in experiment [1], 14.8 µM (active) in [2] and 24.3 µM (active) in experiment [5]. The Potency entry in experiment [3], in experiment [4], in [6], in experiment [7], in experiment [8] and in experiment [9] was “inactive” throughout. For the same compound, the Potency entry in experiment [10], in [11] and in experiment [12] was “inactive” throughout.
For `CCN(c1ccccc1)c1cc(NC)[n+](C)c(C)n1`, the Potency entry in experiment [13], in [3], in experiment [14], in experiment [4], in [5] and in [6] was “inactive” throughout. Also, the Potency entry in [7], in experiment [8], in experiment [9], in [10], in experiment [11] and in experiment [12] was “inactive” each time.
On to `O=c1ncn2nc(Sc3ccc(F)cc3F)ccc2c1-c1c(Cl)cccc1Cl`, for which the Potency entry in experiment [2], in experiment [4], in experiment [6], in experiment [8], in experiment [9] and in experiment [10] was “inactive” in each case. In addition, the Potency entry in [11] was “inactive”.
As to `CNC(=O)c1ccc(C)c(-n2c(C)cc(OCc3ccc(F)cc3F)c(Br)c2=O)c1`, the Potency result in experiment [1], in experiment [3], in experiment [15], in [8] and in [10] was “inactive” in each case. Further, the Potency in experiment [16] was 20.9 µM (active); in experiment [7], 24.3 µM (active).
As for `CC[C@H](Nc1ncnc2nc[nH]c12)c1nc2cccc(F)c2c(=O)n1-c1ccccc1`, the Potency was 0.935 µM (active) in experiment [13]; 14.8 µM (active) in [2]; 9.35 µM (active) in experiment [14]; 7.64 µM (active) in experiment [15]; 16.6 µM (active) in experiment [4]; 20.9 µM (active) in [16]. The Potency in experiment [7] is 6.85 µM (active); in experiment [9], 2.35 µM (active); in experiment [12], 14.8 µM (active). In addition, the Potency result in experiment [10] is “inactive”.
For the compound `CC1(C)Cc2c(-c3ccccc3)c(-c3ccc(Cl)cc3)c(CC(=O)O)n2C1`, the Potency result in experiment [3], in experiment [6] and in experiment [10] was “inactive” throughout. Besides, the Potency in experiment [14] is 33.2 µM (active).
As for `CC(C)C[C@H](NC(=O)[C@@H](O)[C@H](N)Cc1ccccc1)C(=O)O`, the Potency in experiment [1] is 27.3 µM (active); in experiment [14] it was 18.7 µM (active); in experiment [15] it was 24.1 µM (active); in [5], 30.6 µM (active); in [7] it was 19.3 µM (active); in experiment [8] it was 37.2 µM (active). The Potency in [12] was 23.5 µM (active). In addition, the Potency result in [3] and in experiment [10] was “inactive” throughout.
For `CNC(=O)c1ccccc1Sc1ccc2c(/C=C/c3ccccn3)n[nH]c2c1`, the Potency in experiment [13] was 2.99 µM (active); in [2], 1.5 µM (active); in experiment [14], 13.3 µM (active); in [5], 17.4 µM (active); in [6], 10.6 µM (active); in experiment [7], 17.4 µM (active). In addition, the Potency result in experiment [8] and in experiment [11] was “inactive” in each case.
For `Cc1cc2c(F)c(Oc3ncnn4cc(OC[C@@H](C)O)c(C)c34)ccc2[nH]1`, the Potency is 27.3 µM (active) in experiment [1]; 13.2 µM (active) in [2]; 18.7 µM (active) in experiment [14]; 24.1 µM (active) in experiment [15]; 20.9 µM (active) in experiment [16]; 30.6 µM (active) in experiment [7]. Besides, the Potency result in experiment [10] was “inactive”.
As for `O=S(=O)(N=Cc1c(O)ccc2ccccc12)c1cccs1`, the Potency entry in experiment [1], in [3], in experiment [15], in experiment [16], in experiment [6] and in experiment [8] was “inactive” in each case. In addition, the Potency entry in experiment [11] was “inactive”. The Potency in [14] was 18.7 µM (active); in [9], 2.35 µM (active); in experiment [12], 3.72 µM (active).
For the compound `NC(=O)c1ccc(-c2nc(-c3ccc4c(c3)OCCO4)c(-c3ccccn3)[nH]2)cc1`, the Potency entry in experiment [13], in [3], in experiment [14], in [4], in experiment [16] and in experiment [5] was “inactive” each time. Besides, the Potency entry in experiment [6], in [8], in experiment [9], in [10] and in experiment [11] was “inactive” throughout.
Take `CCCCCCCc1ccc(CCc2cccc(O)c2C(=O)O)cc1`: the Potency result in [3], in experiment [14], in experiment [4], in [16], in experiment [6] and in [10] was “inactive” each time.
With `Cc1cc([C@@H](C)Nc2ccccc2C(=O)O)c2nc(N3CCOCC3)cc(=O)n2c1`, the Potency is 55.9 µM (active) in experiment [1]; 24.1 µM (active) in experiment [2]; 9.59 µM (active) in [14]; 9.87 µM (active) in experiment [15]; 6.05 µM (active) in experiment [4]; 34 µM (active) in [16]. The Potency is 12.1 µM (active) in experiment [6]; 2.22 µM (active) in [7]; 12.1 µM (active) in experiment [8]; 1.71 µM (active) in experiment [9]; 8.55 µM (active) in [12]. For the same compound, the Potency entry in [3] and in [10] was “inactive” throughout.
In the case of `CC(C)(N)C(=O)N[C@H](COCc1ccccc1)C(=O)N1CCC2(CC1)CN(S(C)(=O)=O)c1ccccc12`, the Potency result in experiment [2], in experiment [3], in [14], in [16] and in experiment [10] was “inactive” throughout. In addition, the Potency is 30.4 µM (active) in [15], 23.5 µM (active) in experiment [4], 27.3 µM (active) in [7] and 26.4 µM (active) in experiment [8].
On to `CN(C)c1ccc(C2Nc3ccc4ccccc4c3C3=C2C(=O)CC(C)(C)C3)cc1Br` (configuration not stated), for which the Potency in experiment [13] was 7.43 µM (active); in experiment [4], 20.9 µM (active); in [17] it was 19.1 µM (active). Besides, the Potency entry in experiment [2], in [3], in [15], in experiment [16], in experiment [5] and in [6] was “inactive” throughout. Further, the Potency result in [10], in experiment [11] and in experiment [18] was “inactive” in each case.
